For 9 molecules, growth results are on record in PubChem BioAssay (NCI).

What all share (assay): NCI-60 one-dose screen, 48 h (100 = growth as untreated, 0 = no growth, -100 = all killed)
One test concerns SR leukemia. The following applies: 10 µM unless noted.
The subject of the next test is RPMI-8226 leukemia. To be noted: 10 µM unless noted.
Another test deals with OVCAR-8 ovarian. The following applies: 10 µM unless noted.
A further test deals with OVCAR-5 ovarian. The following applies: 10 µM unless noted.
A further test relates to OVCAR-4 ovarian. The following applies: 10 µM unless noted.
The subject of another test is SK-OV-3 ovarian. To be noted: 10 µM unless noted.
Another test concerns IGROV1 ovarian. To be noted: 10 µM unless noted.
The next test relates to OVCAR-3 ovarian. The following applies: 10 µM unless noted.
The test system of another test is HS 578T breast. The following applies: 10 µM.
The subject of another test is BT-549 breast. To be noted: 10 µM unless noted.
A further test concerns MDA-MB-435 melanoma. The following applies: 10 µM unless noted.
Another test relates to SW-620 colon. The following applies: 10 µM unless noted.
For the next test, the system named is MCF7 breast. The following applies: 10 µM unless noted.
For a further test, the system named is HCT-116 colon. The following applies: 10 µM unless noted.
A further test deals with HCC-2998 colon. To be noted: 10 µM unless noted.
The subject of another test is KM12 colon. The following applies: 10 µM unless noted.
Another test concerns NCI/ADR-RES ovarian. The following applies: 10 µM unless noted.
The test system of the next test is T-47D breast. To be noted: 10 µM unless noted.

Each structure is given as a SMILES string. About 83,000 compounds went through this panel and 20% of them were active in at least one assay; those are over-represented in the sample as a whole.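 Plates (96-well) were seeded with cells, treated with compound at one concentration, and incubated for 48 hours before percent growth was determined.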 Unmarked numbers belong to inactive results. Calls of active or inactive are those of the source. How the source made its calls: active means growth percent below 10; inactive means the rest.

As to `Nc1nc(N)c2cc(Sc3ccc(Cl)cc3)ccc2n1`, the growth is 7.93% (active) in the test with SR leukemia; 20.1% in the test on RPMI-8226 leukemia; 34.8% in the test with OVCAR-8 ovarian; 39.4% in the test with OVCAR-5 ovarian; 70.2% with OVCAR-4 ovarian; 59.7% with SK-OV-3 ovarian. Moreover, the growth in the test with IGROV1 ovarian was 22.9%; with OVCAR-3 ovarian, 25.7%; with HS 578T breast, 45.4%; in the test on BT-549 breast it was 54.7%; in the test with MDA-MB-435 melanoma, 28.6%; in the test on SW-620 colon, 25.8%. Moreover, the growth was 19.7% in the test with MCF7 breast, 16.2% with HCT-116 colon, 6.07% (active) in the test on HCC-2998 colon and 20.5% in the test with KM12 colon.

`CC(C)COC(=O)NC(C)(C)C`: the growth with SR leukemia was 91.5%; in the test on RPMI-8226 leukemia it was 103%; in the test with OVCAR-8 ovarian, 103%; in the test on OVCAR-5 ovarian it was 97.9%; in the test with OVCAR-4 ovarian, 106%; with SK-OV-3 ovarian, 103%. Further, the growth is 107% with IGROV1 ovarian; 105% in the test with OVCAR-3 ovarian; 106% in the test on NCI/ADR-RES ovarian; 99.6% in the test with T-47D breast; 102% in the test with BT-549 breast; 107% with MDA-MB-435 melanoma. Further, the growth with SW-620 colon is 99.4%; with HCT-116 colon it was 105%; with HCC-2998 colon, 97%; with KM12 colon, 113%.

For `COc1ccc(C(=O)/C=C/c2cn(-c3ccccc3)nc2-c2cccc(Nc3ccnc4cc(Cl)ccc34)c2)cc1`, the growth in the test with SR leukemia is 8.4% (active); with RPMI-8226 leukemia, 66.7%; with OVCAR-8 ovarian, 91.1%; in the test with OVCAR-5 ovarian it was 111%; in the test with OVCAR-4 ovarian, 115%; in the test on SK-OV-3 ovarian, 118%. The growth with IGROV1 ovarian was 105%; with OVCAR-3 ovarian, 110%; in the test on HS 578T breast, 88.8%; in the test with BT-549 breast it was 100%; in the test with MDA-MB-435 melanoma, 66%; in the test on SW-620 colon, 97.8%. Moreover, the figures for the growth in the test on MCF7 breast, with HCC-2998 colon and in the test with KM12 colon were 85.8%, 109% and 94.9%, respectively.

On to `COc1cc(C2CC(c3cccc(Nc4ccnc5cc(Cl)ccc45)c3)=NN2c2ccccc2)cc(OC)c1OC` (stereo not drawn), for which the growth is 52.7% with SR leukemia; 53.1% in the test on RPMI-8226 leukemia; 69.6% with OVCAR-8 ovarian; 99.8% in the test on OVCAR-5 ovarian; 124% with OVCAR-4 ovarian; 101% with SK-OV-3 ovarian. The growth with IGROV1 ovarian was 76.4%; in the test on OVCAR-3 ovarian it was 90.6%; in the test on HS 578T breast, 63.6%; in the test with T-47D breast, 42.9%; with BT-549 breast, 88.6%; in the test with MDA-MB-435 melanoma it was 24.4%. In addition, the results for the growth with MCF7 breast, in the test with HCT-116 colon and in the test on KM12 colon were 60.6%, 64.8% and 40.7%, respectively.

`Cc1cc(N=Nc2ccc(-c3ccc(N=Nc4ccc(O)c(C(=O)O)c4)cc3)cc2)c(N)c(N=Nc2ccc(C(=O)O)cc2)c1N`: the growth is 75.9% in the test on SR leukemia; 67.1% in the test on RPMI-8226 leukemia; 90.8% with OVCAR-8 ovarian; 100% in the test on OVCAR-5 ovarian; 97.1% in the test with OVCAR-4 ovarian; 103% in the test on SK-OV-3 ovarian. Moreover, the growth was 83.3% in the test with IGROV1 ovarian; 93.1% in the test on OVCAR-3 ovarian; 78.6% with T-47D breast; 67.3% in the test on BT-549 breast; 99.5% in the test on MDA-MB-435 melanoma; 95.6% with SW-620 colon. For the same molecule, the growth is 97.6% in the test on MCF7 breast, 65.5% in the test on HCT-116 colon, 87.7% in the test on HCC-2998 colon and 92.1% in the test on KM12 colon.

For `CS(=O)(=O)Nc1cc(-c2cc3ncc(C#N)c(Nc4ccc(Oc5ccccc5)c(Cl)c4)c3s2)cnc1Cl`, the growth was 20.5% in the test with SR leukemia; 62.7% with RPMI-8226 leukemia; 50.6% in the test on OVCAR-8 ovarian; 75.9% in the test with OVCAR-5 ovarian; 57.6% in the test with OVCAR-4 ovarian; 43.4% in the test on SK-OV-3 ovarian. Further, the growth in the test on IGROV1 ovarian was 11%; in the test with OVCAR-3 ovarian it was 50.7%; in the test with NCI/ADR-RES ovarian, 72.2%; in the test with T-47D breast, 15.8%; in the test with BT-549 breast, 51%; in the test on MDA-MB-435 melanoma, 67.4%. For the same molecule, the growth is 48% in the test with SW-620 colon; 26.5% in the test on MCF7 breast; 45.1% in the test on HCT-116 colon; 64.5% with HCC-2998 colon; 56.8% in the test with KM12 colon.

Consider `COc1ccc(C2CC(c3cccc(Nc4ccnc5cc(Cl)ccc45)c3)=NN2c2ccccc2)cc1` (stereo not drawn), for which the growth in the test with SR leukemia was 29.7%; with RPMI-8226 leukemia, 67.9%; in the test with OVCAR-8 ovarian, 76.4%; with OVCAR-5 ovarian, 85.6%; in the test on OVCAR-4 ovarian, 118%; in the test with SK-OV-3 ovarian, 80.8%. Besides, the growth was 74.8% in the test on IGROV1 ovarian; 92.1% in the test on OVCAR-3 ovarian; 78.3% in the test with HS 578T breast; 50.8% with T-47D breast; 63% with BT-549 breast; -9.41% (active) in the test with MDA-MB-435 melanoma. The growth is 36.8% with SW-620 colon, 54.1% in the test with HCC-2998 colon and 27.1% with KM12 colon.

On to `CC(=O)[C@H]1CC[C@H]2[C@@H]3CC[C@H]4CC=CC[C@]4(C)[C@H]3CC[C@]12C`, for which the growth is 68.9% in the test with SR leukemia; 65.5% in the test with RPMI-8226 leukemia; 94.3% in the test with OVCAR-8 ovarian; 87% in the test with OVCAR-5 ovarian; 89.9% in the test with OVCAR-4 ovarian; 101% in the test with SK-OV-3 ovarian. For the same molecule, the growth was 93.9% in the test with IGROV1 ovarian; 122% in the test on OVCAR-3 ovarian; 98.9% in the test on NCI/ADR-RES ovarian; 95.2% with T-47D breast; 102% in the test on BT-549 breast; 101% with MDA-MB-435 melanoma. In addition, the growth with SW-620 colon is 101%; in the test with MCF7 breast it was 114%; in the test on HCT-116 colon, 84.8%; in the test on HCC-2998 colon, 97.2%; in the test with KM12 colon, 113%.

`CC(C)N=C1CCCC1C(=S)SSC(=S)C1CCCC1=NC(C)C` (stereo not drawn): the growth with SR leukemia was 47.7%; in the test with RPMI-8226 leukemia, 59.5%; in the test on OVCAR-8 ovarian, 61.7%; in the test on OVCAR-5 ovarian, 93.9%; in the test on OVCAR-4 ovarian, 53.8%; in the test on SK-OV-3 ovarian it was 110%. Also, the growth in the test on IGROV1 ovarian was 52.8%; in the test on OVCAR-3 ovarian, 44.8%; in the test on HS 578T breast it was 75.9%; with T-47D breast, 47%; in the test with BT-549 breast, 82.2%; in the test on MDA-MB-435 melanoma, 61.7%. The growth in the test with SW-620 colon is 74.9%; in the test on HCT-116 colon it was 51.4%; in the test with HCC-2998 colon it was 116%; in the test with KM12 colon, 101%.
